# PubChem BioAssay (Tox21)
# “And” between values parts separate entries of the source, which are not always exact repeats. Equal values may be shown once. Records with an inconclusive call do not appear. A call without a number means that no potency is given here. Values without a mark were called inactive. The source made the active and inactive calls. Calls come from the whole dose curve; as a rule, active = well fitted cell-killing curve with a large enough effect in the repeat runs; inconclusive = weak or mixed curves, or effect the other way; inactive = no such curve, though single readings can be large or run the other way.
# Test: qHTS assay to identify small molecule antagonists of the vitamin D receptor (VDR) signaling pathway - cell viability counter screen (AID 743225); note: nearly all actives have a fitted effect of over 50% in size
# Details: VDR-bla HEK293T viability, CellTiter-Glo luminescence, 16 h; series mostly up to 61 µM
# Source text: U.S. Tox21 Program National Center for Advancing Translational Sciences [NCATS] NIH Chemical Genomics Center [NCGC] U.S. Environmental Protection Agency [EPA] National Institutes of Environmental Health Sciences [NIEHS] National Toxicology Program [NTP] U.S. Food and Drug Administration [FDA] Tox21 Assay Overview: The vitamin D receptor (VDR), a member of nuclear hormone receptor superfamily, plays a critical role in calcium homeostasis and bone metabolism. It is also involved in cell differentiation and growth, and thrombogenicity. To identify the compounds that inhibit VDR signaling, the VDR-UAS-bla HEK 293T cell line (Invitrogen, Carlsbad, CA, USA) containing a beta-lactamase reporter gene under the control of an upstream activator sequence (UAS) was used to screen the Tox21 10K compound library. The cytotoxicity of the Tox21 compound library against the VDR-bla cell line was tested in parallel by measuring the cell viability using CellTiter-Glo assay (Promega, Madison, WI) in the same wells.
# Tox21 Assay Protocol Summary: VDR-bla cells were dispensed at 2,000 cells/5 uL of assay medium per well into black wall/clear-bottom 1536-well plates using a Multidrop Combi (Thermo Fisher Scientific, Waltham, MA) dispenser. After the assay plates were incubated at a 37C and 5% CO2 for 4 h, 23 nL of compounds dissolved in DMSO, positive controls or DMSO only was transferred to the assay plate by a Pintool station (Kalypsys, San Diego, CA), followed by addition of 1 uL of 1-alpha, 25-Dihydroxy Vitamin D3 (3 nM, final concentration in the wells) using a Bioraptr Flying Reagent Dispenser (FRD) workstation (Beckman Coulter, Indianapolis, IN). The plates were incubated at 37C and 5% CO2 for 16 h, and then 1 uL of LiveBLAzerTM B/G FRET substrate was added using a Bioraptr FRD. The plates were incubated at room temperature for 2 h and fluorescence intensity was measured by an Envision plate reader (PerkinElmer, Shelton, CT). For cell viability readout that measures cytotoxicity, 3 ul/well of CellTiter-Glo reagent was added into the assay plates using a Bioraptr FRD. After 30 min incubation at room temperature, the luminescence intensity in the plates was measured using a ViewLux plate reader (PerkinElmer).
# Potency is the fitted concentration of half-maximal effect.
Structure (SMILES),Potency,"viability change, negative = cytotoxic"
CCCSS/C(CCO)=C(\C)N(C=O)Cc1cnc(C)nc1N,inactive,–
CC(=O)Oc1ccc(C2(c3ccc(OC(C)=O)cc3)C(=O)Nc3ccccc32)cc1,inactive,–
CCCCCCC(C)Nc1ccc(Nc2ccccc2)cc1 (stereo not given),43.6 µM (active),–
CCOC(=O)[C@@](C)(N)Cc1ccc(O)c(O)c1,inactive,–
C=C(c1ccc(C(=O)O)cc1)c1cc2c(cc1C)C(C)(C)CCC2(C)C,21.3 µM (active),–
c1ccc(Sc2ccccc2)cc1,inactive,–
COC(=O)[C@]1(C)CCC[C@@]2(C)[C@H]1CC=C1C=C(C(C)C)CC[C@@H]12,inactive,–
O=C(O)CCCCCCC(=O)O,inactive,–
CC(C)c1cccc(C(C)C)c1N1C(=O)c2ccc(O)cc2C1=O,49 µM (active),–
NCCCCCCNCCCCCCN,inactive,–
N[C@@H](CSSC[C@H](N)C(=O)O)C(=O)O,–,6.19% [at 0.628 µM]
CN(Cc1cc(Br)cc(Br)c1N)C1CCCCC1,inactive,–
CC(C)(c1cc(Br)c(O)c(Br)c1)c1cc(Br)c(O)c(Br)c1,43.5 µM (active),–
Oc1ccc(-c2ccccc2)c(Cl)c1,inactive,–
SCCCCCCCCS,inactive,–
S=C(SSSSSSC(=S)N1CCCCC1)N1CCCCC1,inactive,–
Cc1cccc(Br)c1,inactive,–
COc1cc(C(C)C)c2c(c1)S(=O)(=O)N(COc1cc(=O)n3cccc(OCCN4CCCCC4)c3n1)C2=O,inactive,–
Clc1ccccc1CN1CCc2sccc2C1,inactive,–
Cc1cccc(C)c1NC(=O)CN1CCN(CCCC(c2ccc(F)cc2)c2ccc(F)cc2)CC1,23.9 µM (active),–

Structure (SMILES),Potency,"viability change, negative = cytotoxic"
CSc1c(Cl)c(Cl)c(Cl)c(Cl)c1Cl,inactive,–
c1ccc(Nc2cccc3ccccc23)cc1,inactive,–
Cc1cn[nH]c1,inactive,–
CN(C)c1ccc(N=Nc2ccccc2C(=O)O)cc1,inactive,–
CCN=c1cc2oc3cc(NCC)c(C)cc3c(-c3ccccc3C(=O)OCC)c-2cc1C,48.8 µM (active) and 24.5 µM (active),–
Clc1ccc(C(Cn2ccnc2)OCc2c(Cl)cccc2Cl)c(Cl)c1 (stereo not given),inactive,–
C=CCCCCCCC=C,inactive,–
CCCCOc1ccc(C(=O)CCN2CCCCC2)cc1,inactive,–
O=C(O)Cc1ccc(OCCNC[C@H](O)c2ccccc2)cc1,inactive,–
CC(=O)Nc1ccc(O)cc1,inactive,–
C[Si](C)(C)Cl,inactive,–
C=CC(=C)CCC=C(C)C,inactive,–
CCN=C1C=CC(=C(c2ccc(N(CC)CC)cc2)c2ccc(N(CC)CC)cc2)c2ccccc21,19.4 µM (active),–
C[C@H]1O[C@@H](O[C@H]2[C@@H](O)C[C@H](O[C@H]3[C@@H](O)C[C@H](O[C@H]4CC[C@@]5(C)[C@H](CC[C@@H]6[C@@H]5C[C@@H](O)[C@]5(C)[C@@H](C7=CC(=O)OC7)CC[C@]65O)C4)O[C@@H]3C)O[C@@H]2C)C[C@H](O)[C@@H]1O,21.9 nM (active) and 13.6 nM (active),–
Oc1ccc(-c2ccc(O)cc2)cc1,inactive,–
C=C(C)C(=O)OCCC[Si](Cl)(Cl)Cl,inactive,–
CCCCNc1c(C(=O)OCC)c(C)nc2c1cnn2CC,inactive,–
Cc1ccc(-n2[nH]c(C)c(N=Nc3cccc(-c4cccc(C(=O)O)c4)c3O)c2=O)cc1C,inactive,–
CCN(CC)CCOc1ccc(C(O)(Cc2ccc(Cl)cc2)c2ccc(C)cc2)cc1 (stereo not given),23.9 µM (active),–
C[C@@H]1CC[C@H]2C(C)(C)[C@H]3C[C@@]12CC[C@@]3(C)O,inactive,–
